target: histone methyltransferase SET domain containing 2 (SETD2) (Homo sapiens, UniProt Q9BYW2); assay: primary screen, binary call; higher = more effect of the substance
Experimental: The Chemiluminescence assay evaluates SETD2 specific tri -methylation activity towards histone H3K36. The kit consist s of recombinant SETD2, S-adenosylmethionine and a specific H3K36me3 antibody and was performed according to the manufacturer’s protocol (Catalo g- No. 52060, https://bpsbioscience.com/setd2 -chemiluminescent-assay-kit-52060). Values were blank corrected and normalized . Enzymatic activities were calculated relative to the positive control of the kit (full enzymatic activity) and to the known SET doma in inhibitor Sinefungin28 used as negative control (complete enzymatic activity inhibition). Compounds used were diluted in DMSO.

Chain of histone methyltransferase SET domain containing 2 (SETD2) (Q9BYW2 whole entry, looked up, the tested form may be a part): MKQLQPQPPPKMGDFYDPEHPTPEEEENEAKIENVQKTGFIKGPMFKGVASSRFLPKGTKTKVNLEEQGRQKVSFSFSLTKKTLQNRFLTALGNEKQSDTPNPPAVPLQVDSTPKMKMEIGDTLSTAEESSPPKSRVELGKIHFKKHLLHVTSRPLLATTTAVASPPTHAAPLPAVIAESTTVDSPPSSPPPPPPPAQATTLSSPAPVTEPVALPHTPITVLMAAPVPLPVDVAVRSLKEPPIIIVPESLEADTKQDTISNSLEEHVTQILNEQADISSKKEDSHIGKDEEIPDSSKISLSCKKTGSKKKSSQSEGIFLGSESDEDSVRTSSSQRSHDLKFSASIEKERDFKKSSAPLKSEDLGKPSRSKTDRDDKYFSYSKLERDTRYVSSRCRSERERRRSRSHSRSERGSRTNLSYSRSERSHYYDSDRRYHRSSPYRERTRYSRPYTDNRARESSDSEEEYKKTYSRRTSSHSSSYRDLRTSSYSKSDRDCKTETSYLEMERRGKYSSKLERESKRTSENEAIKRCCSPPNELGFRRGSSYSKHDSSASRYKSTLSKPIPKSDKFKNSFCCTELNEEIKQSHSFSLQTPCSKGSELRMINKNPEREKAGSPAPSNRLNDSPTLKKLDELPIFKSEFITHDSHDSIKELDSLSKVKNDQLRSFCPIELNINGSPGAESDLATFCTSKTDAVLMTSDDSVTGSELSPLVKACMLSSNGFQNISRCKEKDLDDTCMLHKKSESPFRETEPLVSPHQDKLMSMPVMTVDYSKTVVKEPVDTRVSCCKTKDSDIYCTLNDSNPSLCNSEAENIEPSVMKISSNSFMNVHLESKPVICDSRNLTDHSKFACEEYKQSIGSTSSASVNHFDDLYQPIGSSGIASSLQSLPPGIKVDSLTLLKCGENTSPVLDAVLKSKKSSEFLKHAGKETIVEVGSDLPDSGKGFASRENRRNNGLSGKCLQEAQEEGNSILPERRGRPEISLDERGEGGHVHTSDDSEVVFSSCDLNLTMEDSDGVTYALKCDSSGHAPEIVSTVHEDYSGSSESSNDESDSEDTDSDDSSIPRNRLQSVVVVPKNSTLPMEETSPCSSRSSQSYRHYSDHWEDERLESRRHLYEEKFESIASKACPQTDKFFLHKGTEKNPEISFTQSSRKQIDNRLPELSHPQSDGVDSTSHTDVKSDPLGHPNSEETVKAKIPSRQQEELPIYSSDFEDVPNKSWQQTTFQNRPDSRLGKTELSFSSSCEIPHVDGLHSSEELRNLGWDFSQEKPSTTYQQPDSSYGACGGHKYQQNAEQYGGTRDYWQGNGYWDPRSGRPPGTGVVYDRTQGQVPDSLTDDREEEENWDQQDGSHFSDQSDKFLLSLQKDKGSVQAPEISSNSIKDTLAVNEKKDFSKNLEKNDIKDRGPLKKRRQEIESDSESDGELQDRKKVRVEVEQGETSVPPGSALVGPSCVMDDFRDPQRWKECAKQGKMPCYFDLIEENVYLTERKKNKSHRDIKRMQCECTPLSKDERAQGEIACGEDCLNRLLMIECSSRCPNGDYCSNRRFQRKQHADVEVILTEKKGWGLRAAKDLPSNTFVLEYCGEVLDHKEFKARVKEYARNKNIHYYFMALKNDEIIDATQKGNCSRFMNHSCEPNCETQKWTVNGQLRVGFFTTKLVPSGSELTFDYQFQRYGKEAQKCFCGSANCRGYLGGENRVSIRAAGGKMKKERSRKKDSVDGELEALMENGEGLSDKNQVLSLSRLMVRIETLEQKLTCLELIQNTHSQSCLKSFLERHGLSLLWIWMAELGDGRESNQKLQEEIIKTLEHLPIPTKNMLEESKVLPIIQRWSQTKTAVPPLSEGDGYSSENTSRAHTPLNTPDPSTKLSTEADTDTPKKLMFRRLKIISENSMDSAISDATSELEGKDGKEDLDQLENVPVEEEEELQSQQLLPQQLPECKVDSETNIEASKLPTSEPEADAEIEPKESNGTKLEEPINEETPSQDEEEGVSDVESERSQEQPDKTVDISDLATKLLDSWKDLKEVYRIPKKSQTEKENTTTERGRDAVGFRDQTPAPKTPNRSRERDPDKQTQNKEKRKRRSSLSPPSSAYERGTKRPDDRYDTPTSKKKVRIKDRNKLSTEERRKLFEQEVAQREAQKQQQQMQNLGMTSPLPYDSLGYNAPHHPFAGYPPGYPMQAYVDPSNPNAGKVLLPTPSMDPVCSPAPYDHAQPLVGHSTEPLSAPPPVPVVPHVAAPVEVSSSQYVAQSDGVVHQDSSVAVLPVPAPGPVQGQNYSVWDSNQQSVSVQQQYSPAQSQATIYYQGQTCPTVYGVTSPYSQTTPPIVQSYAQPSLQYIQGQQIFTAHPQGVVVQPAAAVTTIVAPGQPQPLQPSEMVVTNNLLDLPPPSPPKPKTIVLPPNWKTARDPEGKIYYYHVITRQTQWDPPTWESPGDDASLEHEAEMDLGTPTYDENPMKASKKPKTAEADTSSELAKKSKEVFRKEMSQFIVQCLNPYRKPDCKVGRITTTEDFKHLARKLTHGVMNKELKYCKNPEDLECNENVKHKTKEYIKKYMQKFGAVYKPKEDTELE

Structure (SMILES) | SETD2
CC(=O)c1ccc2c(c1)CCCN2 | 0 (inactive)
Cc1cc(C)c2c(=O)[nH]n(C)c2n1 | 0 (inactive)
O=C1CNCCN1c1ccccc1 | 0 (inactive)
N#Cc1ccc(C(=O)N2CCOCC2)cc1 | 0 (inactive)
COc1cccc(NC2=NCCCCC2)c1 | 0 (inactive)
N[C@H]1c2ccccc2C[C@H]1CO | 0 (inactive)
O=C(NC1CC1)c1ccccc1O | 0 (inactive)
Oc1cnc(-c2ccccc2)nc1 | 0 (inactive)
N#Cc1ccc2ncsc2c1 | 0 (inactive)
NC(c1ccccc1)c1ccccc1 | 0 (inactive)
COc1ccccc1C1CCNCC1 | 0 (inactive)
O=C(O)c1cccc(Nc2ncccn2)c1 | 0 (inactive)
NCC1(c2ccccc2)CCOCC1 | 0 (inactive)
O=C1CCN(c2ccccn2)CC1 | 0 (inactive)
O=C(Nc1ccccc1)C1CC1 | 0 (inactive)
CS(=O)(=O)c1ccc(OC(F)(F)F)cc1 | 0 (inactive)
O=C(O)C1CCCN(C(=O)N2CCCC2)C1 (stereo not shown) | 0 (inactive)
O=C1NC2(CCCC2)Nc2ccccc21 | 0 (inactive)
Cc1cc(-c2ccccc2)n[nH]1 | 0 (inactive)
Cn1nc(C(F)(F)F)cc1O | 0 (inactive)

Structure (SMILES) | SETD2
c1ccc(Nc2nncs2)cc1 | 0 (inactive)
O=C(c1ccccc1F)N1CCNCC1 | 0 (inactive)
Cc1cnc(C(F)(F)F)cn1 | 0 (inactive)
CCc1ccc(NC2=NCCCS2)cc1 | 0 (inactive)
O=C(O)CC1CCC(=O)N1 (stereo not shown) | 0 (inactive)
c1ccc2oc(C3CCCNC3)nc2c1 (stereo not shown) | 0 (inactive)
COc1ccccc1CC1CCNCC1.Cl | 0 (inactive)
Fc1ccc2c(C3CCNCC3)c[nH]c2c1 | 0 (inactive)
COc1ccc(C2=CCNCC2)cc1 | 0 (inactive)
O=C(O)c1cnc(-c2ccccc2)s1 | 0 (inactive)
Cc1cc(N)no1 | 0 (inactive)
Clc1ccc2nnnn2n1 | 0 (inactive)
CC(CN)N1CCc2sccc2C1 (stereo not shown) | 0 (inactive)
Cc1ccc(CCNc2ccccc2)cn1 | 0 (inactive)
CC(=O)c1ccc2c(c1)CNCC2 | 0 (inactive)
c1ccc(-c2ccncc2)cc1 | 0 (inactive)
COC(=O)c1c(C)nc(C2CC2)[nH]c1=O | 0 (inactive)
Cn1c(CO)nc2ccccc21 | 0 (inactive)
Cc1ccc(C)n1Cc1ccccc1Cl | 0 (inactive)
O=C1NC(=O)/C(=C\c2cccs2)N1 | 1 (active)
